Source: PubChem BioAssay
An excerpt weighted towards active compounds, which were near 15% of everything screened.
HCV inhibitor: HCV inhibition. 340,000 compounds, 3.4% hits. Huh7.5.1 HCVcc-Cre infection, luciferase reporter, 44 h. Potency, µM (highest dose often 41.8 µM), without a hit: top-dose activity change, negative = inhibition, usual class: inhibitors; further: potency means the concentration at half of the fitted maximal effect; on the % scale 0 is the no-effect control and ±100 the full control effect
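Reporter virus HCVcc-Cre (~0.5 moi) infects cells exposed to compound; seeding density 1,000 cells/well with 4 h settling beforehand. Luminescence, 15 sec read, taken 44 h post-infection following a 15 min RT substrate incubation.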
HCMV antiviral: human cytomegalovirus inhibition. activity change, negative = inhibition, % at 57.5 µM. HFF cells, HCMV-luciferase reporter, 72 h; hits give low values. 410,000 compounds, 4.5% hits; in the data active means activity change below about -60%; inconclusive means no clear call, values can overlap the other calls; inactive means above about -39%; further: on the % scale 0 is the no-effect control and ±100 the full control effect
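Inhibition of viral replication was scored as loss of reporter luminescence in HFFs infected with HCMV-luciferase (MOI 1 PFU/cell) for 72 h; compounds tested at 2 doses, normalized to buffer and Salinomycin controls.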
Sm TGR inh: blocks Schistosoma mansoni thioredoxin glutathione reductase; Potency, µM (highest dose often 114 µM), for the others: at the highest dose activity change, negative = inhibition, usual class: inhibitors; 360,000 compounds, 3% hits; purified TGR, DTNB reduction, TNB absorbance 405 nm; AID 485364; Q962Y6; further: potency means the concentration at half of the fitted maximal effect; on the % scale 0 is the no-effect control and ±100 the full control effect; nearly all actives have a fitted effect of over 60% in size
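TGR 20 nM + NADPH 100 uM (dispensed conc.), cpd preinc 15 min RT; start with NADPH (500 uM addition) then DTNB (15 mM addition). Kinetic TNB absorbance, 405 nm filter. Four-parameter Hill fit across titration.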
Pf growth 96h: P. falciparum growth inhibition at 96 hours | Potency, µM (highest dose often 28.7 µM), inactives show top-dose activity change, negative = inhibition, most hits filed as inhibitors | 320,000 compounds, 6.9% hits | P. falciparum luciferase reporter growth, 96 h | AID 504834; further: potency means the concentration at half of the fitted maximal effect; on the % scale 0 is the no-effect control and ±100 the full control effect
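Infected RBCs, 2% Hct / 0.05% parasitemia final; luciferase-reporter P. falciparum; cpd 96 h, 37 C, 5% CO2; luciferase detection reagent; luminescence.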
SARS PLpro yeast: SARS-CoV PLP inhibition in yeast; S. cerevisiae expressing SARS-CoV PLpro, growth rescue; Potency, µM (doses to about 32.9 µM), for inactives: at the highest dose activity, positive = growth rescue, actives largely listed as activators; 330,000 compounds, 0.19% hits; calls by dose curve; further: potency means the concentration at half of the fitted maximal effect; 0% is about no effect; nearly all actives have a fitted effect of over 55% in size
Pf growth 48h: inhibits P. falciparum growth in the first generation, 48 h; AID 504832; 310,000 compounds, 5.9% hits; P. falciparum luciferase growth in erythrocytes, 48 h; Potency, µM (titrated, usually from 28.7 µM), inactives show top-dose activity change, negative = inhibition, most hits filed as inhibitors; further: potency means the concentration at half of the fitted maximal effect; on the % scale 0 is the no-effect control and ±100 the full control effect
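Luciferase-expressing parasites in RBCs, 2% Hct / 0.1% parasitemia final; RPMI 1640 + 0.5% Albumax; 37 C, 5% CO2, one generation; luminescence read-out, lower signal = inhibition.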
The depositor's hits bear a star; ? = inconclusive; / = not tested or not shown; + = active, no number; ! = repeats disagree; [ ] = another dose, or the depositor's remark. Unless noted, the call rests on the fitted dose curve; in most records, active means well fitted curve in the direction sought with a large enough effect; inconclusive means small, poorly fitted or top-dose-only effect, or another doubt; inactive means no such curve, though single readings can be large; an effect the other way counts as inactive or inconclusive.

SMILES	HCV inhibitor	HCMV antiviral	Sm TGR inh	Pf growth 96h	SARS PLpro yeast	Pf growth 48h
COc1ccc(S(=O)Cc2ccc(C(=O)NCc3cccc(OC)c3)o2)cc1 (configuration not stated)	-6.8%	37.4	25.1µM*	-20.2%	?	4.2%
COC(=O)Cn1c(CN2CCN(C(=O)c3ccco3)CC2)nc2c1c(=O)n(C)c(=O)n2C	22.4%	3.7	-27.3%	?	-0.2%	18.5%
CC(=O)c1ccccc1NC(C(=O)Nc1ccc2c(c1)OCCO2)c1cccs1 (configuration not stated)	/	-63.8*	/	/	/	/
OCC1(CO)COC(CCc2ccccc2)=N1	10.8%	-13.8	-13.2%	0.0%	-4.3%	1.4%
CC(C)OCCCN(CC(O)c1ccccc1)CC(O)c1ccccc1 (configuration not stated)	24.0%	?	-1.2%	?	-8.5%	10.4µM*
COc1ccc(/C=N/NC(=O)c2cnccn2)cc1O	12.5%	11.9	4.4%	-13.0%	-3.2%	90.1%
Clc1nnc(N2CCCCC2)c2ccccc12	-0.1%	-91.4*	4.0%	-2.4%	-0.3%	36.1%
Cc1cccc(N2CCN(C(=O)c3ccc4c(Cl)c5c(nc4c3)CCCC5)CC2)c1C	/	-29.4	-0.1%	/	/	/
COC(=O)c1ccc(NC(=O)CCN2CCN(c3ccccc3)CC2)cc1	-14.2%	35.0	-26.1%	-25.9%	-1.3%	?
COc1ccc(C2NC(=O)N(C)C3=C2C(=O)N(c2cccc(C(=O)O)c2)C3)cc1 (configuration not stated)	/	10.9	-1.6%	/	/	/
CCc1ccc2nc(N=C(N)N)nc(C)c2c1	5.01µM*	-86.9*	-2.9%	33.3%	-1.4%	?
Ic1ccc(N2CCN(Cc3c[nH]c4ncccc34)CC2)cc1	?	?	0.0%	?	/	?
O=C(OC1C[C@@H]2CC3C[C@H](C1)N2CC3=O)c1c[nH]c2ccccc12 (some centres not stated)	/	/	/	13.5µM*	/	13.5µM*
COc1cc(OC)c(NC(=O)c2ccoc2C)cc1Cl	?	19.0	-2.0%	/	-4.5%	-8.9%
Cc1cc2nc(N=C(N)N)nc(C)c2cc1C	?	-99.1*	1.5%	0.0%	-1.1%	?
Nc1c(-c2ccccc2)cnn1-c1cccc([N+](=O)[O-])c1	-20.5%	-35.4	-22.1%	70.5%	-1.7%	52.7%
COC(=O)c1ccc(OCC(=O)c2ccc(O)cc2O)cc1	3.2%	-61.1*	4.9%	-24.5%	3.8%	220.9%
Cc1ccc(S(=O)(=O)NC(C)c2ccccc2)cc1[N+](=O)[O-] (configuration not stated)	-5.5%	-5.9	-28.1%	11.7µM*	3.2%	16.0%
Cc1ccc(Nc2nc(N)c3ccccc3n2)cc1C	?	201.1	113.3%	?	-8.7%	?
O=C(Nc1cccc(C(F)(F)F)c1)N1CCC(c2nc(-c3ccc(F)cc3)no2)CC1	11.2µM*	?	-3.3%	291.3%	-9.0%	?
COc1cccc(NC(=O)CSc2nnc(-c3ccoc3C)n2C)c1	-2.1%	33.8	-1.1%	?	-2.1%	6.9%
C=CCNc1nc(N)c([N+](=O)[O-])c(Nc2cccc(Cl)c2)n1	2.82µM*	15.4	1.2%	7.4%	13.6%	?
CCOC(=O)Cc1csc(SCC(=O)N(CC(C)C)c2c(N)n(Cc3ccccc3)c(=O)[nH]c2=O)n1	-5.1%	1.8	0.3%	0.3%	-4.4%	-5.2%
Cc1scc(C(=O)N/N=C/c2ccc(Cl)s2)c1C	4.0%	8.8	1.3%	30.1%	-2.7%	105.6%
CC(C)OC(=O)c1ccc(NCc2cc(O)ccc2O)cc1	3.55µM*	-62.7*	/	/	/	/
SMILES	HCV inhibitor	HCMV antiviral	Sm TGR inh	Pf growth 96h	SARS PLpro yeast	Pf growth 48h
CCOC(CNC(=O)c1cc(C)nn1-c1ccccc1)OCC	5.8%	-17.7	19.5%	/	1.5%	6.0%
Nc1ncnc2c1ncn2[C@@H]1O[C@H](CNS(=O)(=O)c2ccc3c(c2)CCN(C(=O)C(F)(F)F)C3)[C@@H](O)[C@H]1O	-8.3%	-15.6	/	/	8.3%	/
Cc1scc(C(=O)NNC(=S)NCC2CCCO2)c1-c1ccccc1 (configuration not stated)	11.7%	-62.0*	-3.1%	-7.5%	-4.9%	-0.7%
CN(Cc1ccc(Cl)cc1)C(=O)CCl	?	-64.3*	1.78µM*	?	-16.0%	?
CC(C)[C@H](NC(=O)c1ccccc1)C(=O)Nc1cccc(S(=O)(=O)N2CCOCC2)c1	5.6%	+	-13.3%	?	-3.8%	?
CCOC(=O)c1c(NS(=O)(=O)c2ccccc2)n(CCCOC)c2nc3ccccc3nc12	-21.7%	?	-3.0%	0.0%	4.1%	10.4µM*
S=C(c1c[nH]c2ccc(Br)cc12)N1CCOCC1	-1.1%	-71.8*	14.9%	36.3%	0.4%	31.4%[5.75 µM]
C[C@H](CO)N1C[C@H](C)[C@@H](CN(C)S(=O)(=O)c2cn(C)cn2)Oc2ccc(NC(=O)Cn3cnnn3)cc2C1=O	0.7%	5.0	/	/	-30.1%	/
COCCn1c(C)cc(O)c(C(c2ccccc2F)N2CCN(c3ccccc3)CC2)c1=O (configuration not stated)	/	-11.0	4.47µM*	/	/	/
Cc1ccc(CNC(=O)c2ccc([N+](=O)[O-])o2)cc1	?	-37.7	35.5µM*	8.28µM*	-35.9%	?
Cc1cc(C)c(OCCCn2ccnc2)c(C)c1	-6.7%	-3.2	-0.5%	-18.5%	3.0%	?
Cn1c2ccccc2c(=O)c2c(=O)n(-c3ccc(F)cc3)c(C3CCCCC3)nc21	0.4%	-37.1	/	/	/	/
COC(=O)CCCC(=O)N1CCOCCN(C(=O)CCCC(=O)OC)CCOCC1	14.4%	-101.4*	-12.3%	-12.5%	-5.8%	-4.4%
CC(C)CCn1c(N2CCCC2)nc2c1c(=O)[nH]c(=O)n2C	-10.7%	80.8	0.2%	0.0%	10.9%	-18.3%
O=C(CSc1nc2ccccc2c(=O)n1CCCN1CCOCC1)NC12CC3CC(CC(C3)C1)C2	-11.4%	?	-0.8%	?	0.1%	10.4µM*
O=C(CCN1C(=O)C2CC=CCC2C1=O)Nc1ccc(S(=O)(=O)N2CCCCC2)cc1 (configuration not stated)	0.5%	-7.3	1.1%	-2.6%	3.8%	?
CC(C)(C)c1ccccc1OCCCCCn1ccnc1	?	13.3	0.9%	5.86µM*	-3.4%	11.7µM*
Cc1onc(-c2ccccc2)c1C(O)c1ccc(F)cc1 (configuration not stated)	9.5%	-36.9	2.6%	-34.2%	1.2%	-38.0%
Cc1ccc(-n2c(C)cc(/C=N/NC(=O)c3ccncc3)c2C)c(C)c1	?	-34.0	-11.2%	1.65µM*	-8.4%	2.33µM*
CC(O)CNCCCOc1ccc(Cl)cc1C(C)(C)C (configuration not stated)	11.2µM*	1.3	6.9%	64.0%[5.75 µM]	0.8%	?
Cn1c(=O)c2c(nc(NCCCO)n2CCc2ccccc2)n(C)c1=O	11.6%	1.8	-28.7%	38.0%	-5.7%	3.5%
Cc1nn(-c2cccc([N+](=O)[O-])c2)c(N)c1-c1ccccc1	-12.5%	-61.3*	-1.4%	82.7%	-2.8%	187.6%
Cc1ccc(-n2c(C)cc(/C=N/NC(=O)c3ccncc3)c2C)cc1C	-24.9%	19.8	/	-1.6%	-1.7%	10.4µM*
